Gli-Sufu block: Gli-Sufu pathway antagonists, primary screen, luciferase luminescence, Sufu-KO-LIGHT cells, uHTS | Sufu-KO-LIGHT fibroblasts, Gli luciferase reporter luminescence | inhibition, % at 5 µM | actives 0.74% (n = 340,000) | AID 588413, 2011;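 active = inhibition above about 55%, limit read from the data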;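 also: 0% = DMSO-treated cells and 100% = wells with medium but no cells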
EBV LMP1 NFkB: EBV LMP1-driven NF-kappaB luciferase reporter inhibitors, primary screen, cell-based, luminescence, single point; LMP1-induced NF-kappaB luciferase reporter cells; inhibition, % at 12.5 µM; actives 0.69% (n = 350,000); in the data active = inhibition above about 41%;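 also: 0% = neutral control wells and 100% = reference inhibitor control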
TRPM1 prom inh: inhibitors of MITF-dependent TRPM1 promoter reporter, primary screen, cell-based, SK-MEL-5, single point, luciferase; SK-MEL-5 TRPM1 promoter luciferase, 24 h; actives 0.83% (n = 330,000); AID 488899, 2010; inhibition, % at 12.5 µM;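 active = mean inhibition across replicates of 60% or more, whatever share of single replicates reaches that level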
Jurkat NFkB inh: inhibitors of induced NF-kB luciferase reporter, primary screen, TCR NF-kB activation inhibitor project, cell-based, luminescence, uHTS; inhibition, % at 4 µM; actives 0.53% (n = 330,000); Jurkat, PMA/ionomycin-induced NF-kB luciferase reporter; in the data active = inhibition above about 50%
Shn3 inh set2: reduction of Shn3 3'UTR firefly luciferase signal, primary screen, Schnurri-3 inhibitor project, cell-based, Clone20 osteoblasts, set 2; Clone20 osteoblast Shn3 3'UTR firefly luciferase, 24 h; actives 0.52% (n = 360,000); inhibition, % at 12.5 µM;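 active = mean inhibition of at least 75% with every replicate also reaching 75%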;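 also: 0% = median of neutral control wells and 100% = pilot-screen positive control compound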
697 NFkB inh: inhibitors of PMA/ionomycin-induced NF-kB reporter, 697 cells, primary screen, B-cell NF-kB inhibitor project, cell-based, luminescence, uHTS | AID 435022, 2010 | 697 B-cell NF-kB luciferase reporter, 16 h | actives 0.33% (n = 330,000) | inhibition, % at 4 µM; in the data active = inhibition above about 35%
Gli antag conf: Gli-SUFU pathway antagonists, confirmation, single concentration, luciferase luminescence, Sufu-KO-LIGHT cells | Gli luciferase reporter | AID 602428, 2012 | shares compounds with Gli-Sufu block | actives 40% (n = 2,500) | inhibition, % at 5 µM;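 active = mean inhibition at 5 µM reaching about 45%, limit read from the data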;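 also: plate controls were DMSO-treated cells for no effect and wells lacking cells for full effect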
SufuKO cytotox: cytotoxicity in Sufu-KO-LIGHT cells, confirmation, cytotoxicity control for Gli-SUFU antagonist project, cell-based, ATP luminescence, single concentration | shares compounds with Gli-Sufu block | cytotoxicity, % at 5 µM | actives 32% (n = 2,500);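 active = mean cytotoxicity at 5 µM above about 25%, limit read from the data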;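 also: cells exposed to compound overnight for roughly 16 to 18 hours; plate controls were DMSO wells with cells for no effect and medium without cells for full effect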
Wnt3a counter: Wnt3a reporter signal inhibition, confirmation, counter-screen for Gli-SUFU antagonist project, Wnt-LIGHT cells, luminescence, single concentration | shares compounds with Gli-Sufu block | AID 651995, 2013 | Wnt3a-driven luciferase reporter | actives 20% (n = 2,500) | inhibition, % at 6.25 µM;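 active = mean inhibition above about 25%, limit read from the data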
* hit, by the source's call. This is a sample that favours compounds with a hit; in the whole collection about 2.3% have one here.

For CCOC(=O)C1=CC(=C2C(=O)N(CC)C(=S)N(CC)C2=O)c2ccccc2O1 the results were Gli-Sufu block 2.8, Jurkat NFkB inh -8.7 and 697 NFkB inh 25.2.
For CCC1C(c2cc(OC)c(OC)c(OC)c2)c2cc3c(cc2OC1N1CCCC1)OCO3 (centres undefined) the results were Gli-Sufu block 9.0, EBV LMP1 NFkB 0.2, TRPM1 prom inh 8.5 and Shn3 inh set2 16.8.
Screening Cn1cccc1/C=C1/C(=O)NC(=O)N(Cc2ccccc2)C1=O returned Gli-Sufu block 52.7, EBV LMP1 NFkB 3.9, TRPM1 prom inh 10.2, Jurkat NFkB inh 15.6, Shn3 inh set2 16.9, 697 NFkB inh -53.7, Gli antag conf 45.1*, SufuKO cytotox 38.4* and Wnt3a counter 26.0*.
`CCN(CC)C(=O)c1ccc(NC(=O)CSc2nnnn2-c2cc(OC)ccc2OC)cc1` gave Gli-Sufu block 70.3*, EBV LMP1 NFkB 0.4, TRPM1 prom inh 5.7, Jurkat NFkB inh -13.1, Shn3 inh set2 13.1, 697 NFkB inh -33.2, Gli antag conf 23.1, SufuKO cytotox 6.7 and Wnt3a counter 20.6.
`CCC12CN3CCN(CC(C3)/C1=N/NC(N)=O)C2` gave Gli-Sufu block 61.4*, EBV LMP1 NFkB 3.6, TRPM1 prom inh 13.4, Jurkat NFkB inh -1.9, Shn3 inh set2 -11.8, 697 NFkB inh 0.7, Gli antag conf 18.4, SufuKO cytotox -6.9 and Wnt3a counter 15.0.
`Cc1ccc(-c2cc(-c3ccc(C)cc3)[n+](C)o2)cc1` gave Gli-Sufu block 82.7*, EBV LMP1 NFkB 3.4, TRPM1 prom inh 63.5*, Shn3 inh set2 82.5, Gli antag conf 86.2*, SufuKO cytotox 30.1* and Wnt3a counter 36.2*.
`O=C1NC2C(=CC(O)C(O)C2O)c2cc3c(cc21)OCO3` (centres undefined) gave Gli-Sufu block 71.2*, EBV LMP1 NFkB 78.4*, TRPM1 prom inh 67.5*, Shn3 inh set2 89.6*, Gli antag conf 69.9*, SufuKO cytotox 2.9 and Wnt3a counter 101.6*.
For COc1cc(C=C2C(=O)NC(=O)NC2=O)ccc1O the results were Gli-Sufu block -1.4, EBV LMP1 NFkB 6.1, TRPM1 prom inh -10.5, Jurkat NFkB inh 10.9, Shn3 inh set2 3.2 and 697 NFkB inh 1.9.
`COc1ccccc1C1=NCc2nnc(C)n2-c2ccc(Cl)cc21` gave Gli-Sufu block 7.1, EBV LMP1 NFkB 0.7, TRPM1 prom inh 8.3, Jurkat NFkB inh -4.1, Shn3 inh set2 -10.9 and 697 NFkB inh -2.9.
`CCN(CC)C(=O)c1ccc(NC(=O)c2cc(S(=O)(=O)N3CCCCCC3)ccc2OC)cc1` gave Gli-Sufu block 13.1, EBV LMP1 NFkB 3.7, TRPM1 prom inh 1.7, Jurkat NFkB inh 20.0, Shn3 inh set2 9.3 and 697 NFkB inh -9.5.
Screening O=C1NC2C(=CC(O)C(O)C2O)c2cc3c(c(O)c21)OCO3 (centres undefined) returned Gli-Sufu block 84.0*, EBV LMP1 NFkB 95.2*, TRPM1 prom inh 88.1*, Shn3 inh set2 96.1*, Gli antag conf 92.3*, SufuKO cytotox 78.4* and Wnt3a counter 104.2*.
For COc1ccc(N=Cc2c(O)n(Cc3cccs3)c(=O)[nH]c2=O)cc1 the results were Gli-Sufu block 1.7, EBV LMP1 NFkB -6.6, TRPM1 prom inh -4.7, Jurkat NFkB inh -7.3, Shn3 inh set2 -0.1 and 697 NFkB inh -11.1.
For CC1=CC(=O)OC2CC3OC4C[C@@H](C)C5OC6CC7O[C@]8(C)C/C=C\C9OC%10CC%11OC(CC(C)CO)CC(O)[C@]%11(C)OC%10CC9OC8C[C@]7(C)O[C@]6(C)CCC5OC4C[C@]3(C)OC12 (some centres undefined) the results were Gli-Sufu block 6.0, EBV LMP1 NFkB -26.9, TRPM1 prom inh 3.0, Jurkat NFkB inh 21.2, Shn3 inh set2 -33.0 and 697 NFkB inh 11.6.

Compound activity: PubChem, several laboratories
